Source: the supplement of paper PMC9925115
Counter-ions that a name gives are not always drawn.

tested on: FLX1 + dox-induced PRKAR1A G325D; test: difference in log2 fold change of viability vs plate median (dox-induced PRKAR1A G325D minus uninduced); higher = compound less effective when PKA is inhibited; details: concentration: not stated (2 or 5 uM); 5 days
Experimental: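 For each plate a log2 fold change vs the plate median was derived, and the values without dox were subtracted from those with dox, averaged over three biological replicates.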

| Compound | difference in log2 fold change of viability |
| --- | --- |
| C=CC(=O)Nc1cc(Nc2nccc(-c3cn(C)c4ccccc34)n2)c(OC)cc1N(C)CCN(C)C [Osimertinib (AZD9291)] | -0.173 |
| O=C(NCc1ccccc1)c1csc(Nc2ccncn2)n1 [Thiazovivin] | 0.59 |
| O=C(NOCC1CC1)c1ccc(F)c(F)c1Nc1ccc(I)cc1Cl | 0.453 |
| CNC(=O)c1ccc(C)c(-n2c(C)cc(OCc3ccc(F)cc3F)c(Br)c2=O)c1 | 0.455 |
| O=C1Nc2ccc(I)cc2/C1=C/c1cc(Br)c(O)c(Br)c1 | 1.35 |
| COc1cc2ncnc(Nc3ccc(O)c(Br)c3)c2cc1OC | -0.279 |
| CCN(CC)CCNC(=O)c1c(C)[nH]c(/C=C2\C(=O)Nc3ccc(F)cc32)c1C [Sunitinib Malate] | -0.043 |
| Cc1ccc(NC(=O)c2ccc(CN3CCN(C)CC3)cc2)cc1Nc1nccc(-c2cccnc2)n1 [Imatinib Mesylate (STI571)] | 0.343 |
| C#Cc1cccc(Nc2ncnc3cc4c(cc23)OCCOCCOCCO4)c1 [Icotinib] | -0.163 |
| CC(C)(C)c1cc(NC(=O)Nc2ccc(-c3cn4c(n3)sc3cc(OCCN5CCOCC5)ccc34)cc2)no1 [Quizartinib (AC220)] | 0.254 |
| Cc1cc(Nc2nc(N[C@@H](C)c3ccc(F)cc3)c(C#N)cc2F)n[nH]1 | -0.0432 |
| COc1ccc(CNC(=O)Nc2ncc([N+](=O)[O-])s2)cc1 | 0.288 |
| COc1ccc(-c2ccc3ncc4c(c3c2)n(-c2ccc(N3CCNCC3)c(C(F)(F)F)c2)c(=O)n4C)cn1 | 0.174 |
| COc1cc2ncnc(Oc3ccc(CC(=O)Nc4cnn(C(C)C)c4)cc3)c2cc1OC | -0.126 |
| O=C(c1ccc(Nc2nccc(-c3cc4ccccc4s3)n2)cc1)N1CCC(N2CCCC2)CC1 [IKK-16 (IKK Inhibitor VII)] | 0.096 |
| C[C@@H]1COC(Nc2ccc3ncnc(Nc4ccc(OCc5nccs5)c(Cl)c4)c3c2)=N1 [Varlitinib] | -0.557 |
| Cc1cc(C(=O)NOCCO)c(Nc2ccc(I)cc2F)n(C)c1=O | -0.818 |
| N#C/C(=C\c1ccc(O)c(O)c1)C(=O)NCc1ccccc1 [AG-490 (Tyrphostin B42)] | -0.0065 |
| CCS(=O)(=O)Nc1ccc2c(c1)/C(=C(/Nc1ccc(CN3CCCCC3)cc1)c1ccccc1)C(=O)N2 [Hesperadin] | -0.105 |
| CC(=O)Nc1cccc(-n2c(=O)n(C3CC3)c(=O)c3c(Nc4ccc(I)cc4F)n(C)c(=O)c(C)c32)c1 | -0.368 |

| Compound | difference in log2 fold change of viability |
| --- | --- |
| O=C1c2ccc(Nc3ccc(F)cc3F)cc2CCc2ccc(OC[C@H](O)CO)cc21 [Skepinone-L] | 0.71 |
| Cc1nc(NC(=O)N2CCC[C@H]2C(N)=O)sc1-c1ccnc(C(C)(C)C(F)(F)F)c1 [Alpelisib (BYL719)] | 0.385 |
| C[C@@H](Oc1cc(-n2cnc3ccc(CN4CCN(C)CC4)cc32)sc1C(N)=O)c1ccccc1C(F)(F)F | -0.2 |
| CCc1cc(Nc2nccc(-c3c(-c4ccc(OC)c(C(=O)Nc5c(F)cccc5F)c4)nc4ccccn34)n2)c(OC)cc1N1CCC(N2CCN(S(C)(=O)=O)CC2)CC1 | 0.164 |
| Cc1csc(-c2nnc(Nc3ccc(Oc4ncccc4-c4ccnc(N)n4)cc3)c3ccccc23)c1 | 0.188 |
| CCC[C@H](NC(=O)/C(C#N)=C/c1cccc(Br)n1)c1ccccc1 [Degrasyn (WP1130)] | 0.135 |
| CCN1CCN(Cc2ccc(Nc3ncc(F)c(-c4cc(F)c5nc(C)n(C(C)C)c5c4)n3)nc2)CC1 | -0.0976 |
| CC1(C)CNc2cc(NC(=O)c3cccnc3NCc3ccncc3)ccc21 [Motesanib Diphosphate (AMG-706)] | 0.326 |
| C[C@@]1(C(=O)Nc2ccc(F)nc2)CCCN1c1nc(Nc2cc(C3CC3)n[nH]2)c2cccn2n1 | -1.23 |
| Cc1cc(F)c(Nc2ncnc3cc(OCc4ccccc4)ccc23)cc1O | 0.0836 |
| O=C(Cc1ccc(-c2ccc(OCCN3CCOCC3)cc2)cn1)NCc1ccccc1 | 0.213 |
| CCn1c(=O)c(-c2ccc(-c3cncs3)cc2Cl)cc2cnc(Nc3ccc(N4CCN(C)CC4)cc3)nc21 | -0.943 |
| O=C(O)[C@]1(Cc2cccc(Nc3nccs3)n2)CC[C@@H](Oc2cccc(Cl)c2F)CC1 | -0.795 |
| C=CC(=O)Nc1cccc(Oc2nc(Nc3ccc(N4CCN(C)CC4)cc3OC)ncc2Cl)c1 | -1.14 |
| Cc1[nH]nc2ccc(-c3cncc(OC[C@@H](N)Cc4ccccc4)c3)cc12 | 0.18 |
| O=c1sn(-c2cccc3ccccc23)c(=O)n1Cc1ccccc1 [Tideglusib] | 1.01 |
| COc1cc(Nc2ncc(F)c(Nc3ccc4c(n3)NC(=O)C(C)(C)O4)n2)cc(OC)c1OC | -0.353 |
| O=c1cc(N2CCOCC2)oc2c(-c3ccccc3)cccc12 | 0.224 |
| O=C1NC(=O)[C@@H](c2cn3c4c(cccc24)CCC3)[C@@H]1c1c[nH]c2ccccc12 [Tivantinib (ARQ 197)] | 0.768 |
| CCS(=O)(=O)c1cccc(-c2cc(C(=O)NC3CCN(C)CC3)c(C)c3[nH]c4ncc(C)cc4c23)c1 | -0.102 |
